Shown are actives, neighbours in structure and some others; about 4% of the full set was active somewhere.
CF NFkB block – inhibitors of PAF-induced NF-kB signaling, primary screen, cell-based, GFP fluorescence, uHTS | KKLEB NF-kB-GFP reporter, GFP fluorescence overnight | inhibition, % at 5 µM | 360,000 tested, 0.86% active | AID 588850, 2011;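 active = at least 50% inhibition at 5 µM, scaled per plate between neutral and stimulator controls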;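 also: PAF is a Pseudomonas aeruginosa culture filtrate used as stimulus; plate controls were PAF-stimulated DMSO wells for no effect and unstimulated DMSO wells for full effect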
TWEAK Fn14 block – inhibitors of TWEAK-Fn14 signaling, primary screen, luciferase reporter cells, uHTS | TWEAK-stimulated Fn14 reporter cells, luciferase luminescence, 8 h | inhibition, % at 10 µM | 360,000 tested, 2% active; in the data active = inhibition above about 50%
KKLEB cytotox – cytotoxicity in KKLEB CF airway cells, primary screen, cytotoxicity control for CF NF-kB inhibitor project, cell-based, uHTS, fluorescence assay plates. KKLEB CF airway cells viability, ATPlite luminescence, overnight; stronger effect = lower value; cells stimulated with P. aeruginosa culture filtrate. 360,000 tested, 0.36% active. activity change (cytotoxicity), % at 5 µM. AID 602141, 2011;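 active = corrected activity change at or below -50% at 5 µM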
Peg3 promoter – Peg3 promoter-driven luciferase inhibitors, primary screen, cell-based, HeLa, luciferase luminescence | HeLa PEG-Prom luciferase reporter, overnight | inhibition, % at 20 µM | 360,000 tested, 1.7% active;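 active = inhibition of at least 50% at 20 µM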
HIF-2a block – HIF-2a reporter inhibitors, primary screen, luminescence, 786-0 RCC cells; 786-0 RCC cells HIF-2a reporter, luciferase luminescence, overnight; inhibition, % at 18.8 µM; 360,000 tested, 0.72% active;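 active = inhibition of the luminescence signal of 40% or more relative to plate controls, in a single-dose primary screen at 18.75 µM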
TROY signal inh – inhibitors of TROY-driven NF-kB signaling, primary screen, Q293 LMP1-TROYcd cells, NF-kB luciferase, uHTS; 360,000 tested, 0.98% active; Q293 LMP1-TROYcd NF-kB luciferase reporter, 4 h; inhibition, % at 10 µM;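 active = compounds whose plate-normalised and pattern-corrected inhibition of the luciferase reporter signal at the single screening dose is 50% or more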
Mdm2 MdmX conf – retested Mdm2-MdmX interaction blockers, confirmation, cell-based, luminescence, single concentration, set 2 | SaOS-2 split-luciferase Mdm2/MdmX complementation | 740 tested, 99% active | shares compounds with HIF-2a block | inhibition, % at 8 µM;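 active = mean inhibition of the luminescence signal across two replicates at or above 26 percent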
HIF-2a inh conf – HIF-2a reporter inhibitor retest, confirmation, luminescence, 786-0 RCC cells | 1,800 tested, 56% active | shares compounds with HIF-2a block | HIF-2a luciferase reporter luminescence, overnight | inhibition, % at 18.8 µM;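 active = mean inhibition across four replicates of at least 40 percent at the single tested concentration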
HIF-1a counter – HIF-1a luciferase reporter signal reduction – MiaPaCa-2 cells, single concentration, counter-screen for HIF-2a inhibitor project, confirmation; 1,800 tested, 72% active; MiaPaCa-2 HIF-1a luciferase reporter, desferoxamine, overnight; inhibition, % at 18.8 µM; shares compounds with HIF-2a block;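 active = mean inhibition of the reporter signal across four replicates at the single tested dose of 50% or more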
* = called active by the depositor; / = no result given.

SMILES	CF NFkB block	TWEAK Fn14 block	KKLEB cytotox	Peg3 promoter	HIF-2a block	TROY signal inh	HIF-2a inh conf	HIF-1a counter	others
CCc1cccc(NC(=O)CCS(=O)(=O)c2ccc(Br)cc2)c1	12.4	-2.7	-3.2	6.8	8.3	-7.1	/	/
Cc1nnnn1/C(=C\c1ccccc1)C(=O)OCC(=O)Nc1ccc(Cl)cc1F	84.0*	69.8*	-70.0*	98.3*	88.2*	65.4*	95.6*	56.5*
Cc1ccc(S(=O)(=O)C(NC(=O)c2ccccc2)=C(Cl)Cl)cc1	6.8	64.7*	-6.5	52.4*	41.4*	-45.3	12.8	82.2*
O=C(Nc1cccc(Cl)c1)c1cc(N=Nc2ccc([N+](=O)[O-])cc2Cl)ccc1O	76.2*	82.8*	-32.3	79.0*	-83.9	39.2	/	/	Mdm2 MdmX conf=95.5*
Cc1csc(NC(=O)CCc2c(C)nc3cc(-c4ccc(Cl)cc4)nn3c2C)n1	1.3	62.3*	-4.8	-4.4	81.0*	30.0	92.1*	54.5*
Nc1nc(N)c2c(ccc3c2ccn3Cc2cccc([N+](=O)[O-])c2)n1	16.6	79.2*	-41.5	99.8*	89.1*	-21.7	12.0	104.6*
Cc1ccc(Nc2nc(Cl)nc(NC(C)(C)C)n2)cc1	19.2	-11.6	-6.4	-237.2	-232.6	-36.2	/	/
O=C(COC(=O)/C=C/c1ccco1)NCCN1C(=O)CSC1=O	10.1	12.6	-0.3	1.9	8.1	-7.6	/	/
O=c1[nH]c(=S)[nH]c2c1C(c1ccc(F)cc1)OC(C1CCCCC1)C2 (stereo not given)	3.7	8.9	-17.2	2.1	15.6	8.7	/	/
Cc1ccc(-c2csc3ncnc(Sc4nnc(CN5CCCCCC5=O)o4)c23)cc1	93.3*	84.8*	9.0	106.2*	94.3*	34.7	99.5*	103.5*
Cc1nn(CC(=O)Nc2ccc(Cl)cc2)c(=O)c2cc(-c3ccccc3)nn12	2.2	-16.3	10.6	-6.4	12.7	0.4	/	/
COC(=O)c1ccc(CN(c2ccc(C(=O)O)c(O)c2)S(=O)(=O)c2ccc(Cl)c([N+](=O)[O-])c2)cc1	23.0	-0.8	-4.6	54.9*	76.5*	43.6	5.4	57.2*
COC1C(O)C(O)C(O)C(O)C1O (stereo not given)	13.3	-6.4	-8.5	0.6	8.3	-7.1	/	/
CS(=O)(=O)c1nc(-c2ccccc2)cc(-c2ccccc2)c1C#N	61.1*	-27.7	-15.3	101.2*	76.0*	-19.5	34.1	106.2*
CN(C)CCN(Cc1ccc(Cl)cc1)c1ccccn1	-7.6	-8.2	39.2	-34.0	5.0	-3.2	/	/
CC(=O)N1c2ccc(S(=O)(=O)NCC3CCC(C(=O)NC4CCCCC4)CC3)cc2CC1C (stereo not given)	-17.0	19.5	-23.4	17.1	14.7	-6.6	/	/
Cc1cn(CCOc2ccc(Cl)cc2)c(=O)[nH]c1=O	-19.4	4.5	3.1	1.0	19.1	-18.6	/	/
NC(=O)c1cc2ccncc2c2ccccc12	79.4*	-15.0	-7.0	-15.7	33.2	57.9*	/	/	Mdm2 MdmX conf=98.0*
CN(C)/C=C/c1c([N+](=O)[O-])c2ccc(O)cc2n1-c1ccccc1	83.6*	48.5	-2.9	51.8*	28.1	18.4	/	/	Mdm2 MdmX conf=90.2*
COc1ccc(S(=O)(=O)Nc2cccc3c2O[C@H](CN(C)S(=O)(=O)c2ccc(F)cc2)[C@H](C)CN([C@H](C)CO)C3=O)cc1	23.0	2.4	0.1	8.9	17.4	2.2	/	/
O=C(Nc1ccc(S(=O)(=O)Nc2ncccn2)cc1)C1CC(=O)N(c2ccc(Cl)cc2)C1 (stereo not given)	-3.9	-7.3	7.6	6.5	8.6	-29.7	/	/
Cc1cccc(Oc2ccc3c(c2)cc(C(=O)O)n3C)c1	9.8	15.4	-0.3	1.3	-10.5	-22.1	/	/
CC(=O)Nc1cc2nn(-c3ccccc3)nc2cc1Cl	-17.3	27.6	-1.7	-209.6	-179.0	-26.5	/	/
CCOC(=O)Cc1csc(N/N=C/c2ccc(C(F)(F)F)cc2)n1	13.4	45.0	-1.7	-52.8	58.1*	-2.0	58.1*	17.5
COc1ccc(CNC(=O)COC(=O)/C=C/c2cccc(Cl)c2)cc1	8.0	-9.9	-3.1	11.1	8.1	19.0	/	/
SMILES	CF NFkB block	TWEAK Fn14 block	KKLEB cytotox	Peg3 promoter	HIF-2a block	TROY signal inh	HIF-2a inh conf	HIF-1a counter	others
O=C(O)c1cccc(CSc2nnc(COc3ccccc3)o2)c1	5.7	14.1	-0.2	-5.4	72.8*	-23.5	72.8*	33.5
CCOC(=O)COc1ccc(S(=O)(=O)NCCC2=CCCCC2)cc1	10.0	12.4	0.4	11.1	54.1*	5.8	7.3	-0.6
O=C(COc1ccc(CNC[C@H]2O[C@@H](n3ccc(=O)[nH]c3=O)[C@H](O)[C@@H]2O)cc1)Nc1ccccn1	1.1	-8.5	-11.4	-64.2	-75.9	-16.3	/	/
COc1ccc(CCC(=O)Nc2cccc(S(=O)(=O)N3CCCC3)c2)cc1OC	1.3	-19.2	-1.4	18.5	10.1	16.6	/	/
CCCC(=O)NC(c1ccc(Cl)cc1Cl)c1ccc2cccnc2c1O (stereo not given)	-8.8	12.0	-7.3	59.0*	12.3	34.3	/	/	Mdm2 MdmX conf=85.2*
COc1ccc(OC)c(S(=O)(=O)N2CCN(C(=O)CCc3ccccc3)CC2)c1	-5.5	25.5	15.9	-5.0	0.1	-1.3	/	/
Cc1ccc(-n2nc3c(N4CCC(C(=O)NCCc5ccccc5C)CC4)nnc(C)c3c2C)cc1	18.7	-27.7	-0.1	58.3*	49.2*	23.5	-5.0	46.3
COc1ccc(C)cc1Nc1n[n+](-c2ccccc2)c(-c2c(Cl)cccc2Cl)s1	/	/	/	/	/	/	/	/	Mdm2 MdmX conf=98.0*
FC(F)(F)c1cnc(NNC(=S)Nc2ccc(Cl)cc2)c(Cl)c1	43.8	61.0*	-23.1	36.8	47.9*	59.2*	52.4*	37.7
CN(C)c1ccc(C(=O)N/N=C/c2cc(Br)cc(Br)c2O)cc1	15.8	11.2	3.8	58.7*	2.6	2.3	/	/	Mdm2 MdmX conf=89.0*
